This is part of a sample that, as a whole, favours compounds with a hit. Of some 83,000 tested, about 20% had one in any assay.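 How to read the values: 0–100, growth inhibition (40 = 60% inhibited); 0, no net growth; -100 to 0, cell death (-40 = 40% of starting cells died; -100 = all dead).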 A number with no mark means an inactive call. The source made the active and inactive calls. The calls were made as follows: active = growth percent below 10; inactive = the rest.
What was measured:
Experiment in all cases: NCI-60 one-dose screen, 48 h (100 = growth as untreated, 0 = no growth, -100 = all killed)
Details in all cases: 10 µM unless noted
[1] = tested on: NCI-H226 lung
[2] = tested on: NCI-H322M lung
[3] = tested on: HOP-62 NSCLC
[4] = tested on: NCI-H460 lung
[5] = tested on: HOP-92 NSCLC
[6] = tested on: NCI-H522 lung
[7] = tested on: A549/ATCC NSCLC
[8] = tested on: 786-0 renal
[9] = tested on: COLO 205 colon

Structure (SMILES)	growth [1]	growth [2]	growth [3]	growth [4]	growth [5]	growth [6]	growth [7]	growth [8]	growth [9]
COc1cccc(CNc2ccc3ncnc(Nc4ccc(F)c(Cl)c4)c3c2)c1	71.4%	34.1%	82.5%	78%	76.8%	18.6%	53.1%	71.2%	91.3%
CCn1c(SCC(=O)N/N=C(\C)c2ccc(Cl)cc2)nc2c1c(=O)n(C)c(=O)n2C	99.7%	96.9%	91.8%	101%	103%	97.7%	104%	101%	107%
CCN1C(=O)N(CC)C2C1NN=c1s/c(=C\c3ccccc3F)c(=O)n12 (stereo unspecified)	48.5%	42.6%	–	2.31% (active)	40.3%	-8.42% (active)	7.92% (active)	20.6%	-9.98% (active)
CCCOC(=O)Nc1nc2ccc(SCC(C)C)cc2s1	52.4%	44.1%	40.7%	29.1%	48.4%	24.1%	34.3%	40.4%	11.6%
NC(=O)CSc1oc(-c2ccccc2)nc1S(=O)(=O)c1ccc(Br)cc1	–	89.8%	73.9%	71.6%	5.26% (active)	70.1%	74.5%	25.9%	107%
Cc1ccc2c(c1)=C/C(=C\c1cc(-c3ccccc3)oc1O)C(=O)N=2	106%	104%	101%	113%	87.4%	97.4%	105%	91.4%	108%
COc1cc(OCc2cccc(Br)c2C)cc(OC)c1C=O	29.3%	92.6%	93.5%	75.8%	90.6%	62%	76.5%	79.4%	93.4%
Clc1ccc2c(c1)C(c1c[nH]c3ccccc13)(c1c[nH]c3ccccc13)CCO2	79.7%	90.8%	46.4%	85.3%	43.1%	-62.7% (active)	24.6%	80.8%	51.4%
CCN1C(=S)N(c2ccccc2)C2NC(=S)N(/N=C/C=C/c3ccccc3OC)C21 (stereo unspecified)	58%	45.6%	36.9%	3.12% (active)	53.5%	-15.5% (active)	11.4%	29.4%	-2.82% (active)
N#Cc1c(-c2ccc(Cl)cc2)nc(NN2C(=O)c3ccccc3C2=O)nc1N1CCOCC1	99.9%	111%	97.9%	106%	99.8%	97.5%	107%	99.8%	110%
CCN(CC)CCCCCNc1cc(OC(=O)c2ccc(Cl)cc2)cc2cccnc12	105%	106%	95.8%	110%	38.2%	24.4%	95.3%	106%	33.9%
Cc1cn(-c2cc(NC(=O)c3cccc(C#Cc4cccc5[nH]nc(N)c45)c3)cc(C(F)(F)F)c2)cn1	–	66%	55.5%	30.5%	-16.6% (active)	39.9%	45.4%	26.5%	18.6%
Cn1cc(-c2csc(-c3c[nH]c4ccccc34)n2)c2cnccc21	–	90.2%	8.92% (active)	-17.7% (active)	–	-39.6% (active)	18%	-87% (active)	-37.3% (active)
CCO/C=N/C1=C(C#N)C(c2ccc(Cl)cc2)c2sc3c(F)cccc3c2O1 (stereo unspecified)	88.6%	92.3%	58.4%	25.6%	77.1%	-6.96% (active)	53.4%	71.5%	95.7%
COc1ccc2cc1Oc1ccc(cc1)C[C@H]1c3c(cc4c(c3Oc3cc5c(cc3OC)CCN(C)[C@@H]5C2)OCO4)CCN1C	87.4%	56%	115%	59.4%	52.6%	-18.8% (active)	47.2%	53.5%	109%
CC1CCc2c(C(=O)Nc3ncc(Cc4cccc([N+](=O)[O-])c4)s3)csc2C1 (stereo unspecified)	54.1%	33.1%	–	11.2%	58.9%	2.96% (active)	34.4%	30.1%	10.8%
C#CCOc1ccc2ncnc(Nc3ccc(NC(=O)C=C)cc3)c2c1	97.7%	69.5%	78.5%	24.1%	-36.8% (active)	-75.7% (active)	80%	-37.7% (active)	-57.6% (active)
Fc1cnccc1C1CC(c2ccc(N3CCNCC3)cc2)=NN1 (stereo unspecified)	82.9%	89.3%	–	94.9%	72.4%	81.9%	76.2%	111%	95.7%
Clc1ccc2c(NC3CCC(N4CCOCC4)CC3)ccnc2c1 (stereo unspecified)	68.9%	101%	66.7%	81.8%	48.7%	80.8%	74.5%	70.6%	81.4%

Structure (SMILES)	growth [1]	growth [2]	growth [3]	growth [4]	growth [5]	growth [6]	growth [7]	growth [8]	growth [9]
N#Cc1ccc(O)c(C2=NCC(c3cccc(Oc4ccccc4)c3)O2)c1 (stereo unspecified)	45.2%	41.7%	2.94% (active)	4.55% (active)	36.8%	-11.9% (active)	-0.648% (active)	26.4%	14.7%
O=S(=O)(NCCNc1nccc(-c2c(-c3ccc(F)c(O)c3)nc3sccn23)n1)c1ccc(O)cc1	37.4%	70.8%	78.7%	40%	47.7%	25.4%	35.3%	49.6%	34.7%
CCC(C)(C)C(=O)O[C@H]1C[C@@H](C)C=C2C=C[C@H](C)[C@H](CC[C@@H]3CC(SCCN)CC(=O)O3)[C@H]21 (stereo partly specified)	98.3%	97.4%	98.9%	107%	34.6%	65.4%	75.7%	102%	82.8%
CCCn1cc2c(=O)nc3sc(Cc4ccccc4)c(C)n3c2n1	107%	98.5%	–	101%	88.4%	75%	83.5%	99.1%	109%
CCOc1ccc(NC(=O)CSc2oc(-c3ccccc3)nc2S(=O)(=O)c2ccc(C)cc2)cc1	-18.8% (active)	61.1%	53.9%	35.9%	46.4%	83.8%	41.1%	66.1%	81.8%
C=C(C)[C@@H]1CCC[C@]2(COS(=O)(=O)c3ccc(C)cc3)CC[C@]3(C)[C@@H](CC[C@@H]4[C@@]5(C)CCCNC(C)(C)[C@@H]5CC[C@]43C)[C@@H]12	82.1%	39.7%	69%	-49.1% (active)	19%	-41% (active)	-12% (active)	-77.5% (active)	-86.1% (active)
CN(C)CC1CCC(CN(C)C)C1=O (stereo unspecified)	101%	110%	106%	111%	–	95.3%	110%	102%	103%
O=C(N/N=C/c1c(Cl)cccc1Cl)c1cccnc1Nc1cccc(C(F)(F)F)c1	18.4%	35%	40.2%	15%	14.7%	1.47% (active)	51%	42.6%	15.1%
CCCCCN1C(=O)/C(=c2\sc3n(c2=O)C2C(NN=3)N(CC)C(=O)N2CC)c2ccccc21 (stereo unspecified)	9.26% (active)	21.2%	9.45% (active)	-74.6% (active)	3.79% (active)	-28% (active)	-85% (active)	-61.6% (active)	0.959% (active)
O=C(Nc1cccc(Cl)c1)Nc1cccc(Cn2c(=O)[nH]c3ccc(Oc4ncccn4)cc3c2=O)c1	64.4%	66.1%	64.8%	42.8%	–	25.6%	40.4%	71.4%	48.3%
COc1cc(-c2nc3sccn3c2-c2ccnc(NCCNS(=O)(=O)c3ccccc3)n2)ccc1F	41.2%	67.7%	73.2%	60.4%	47.8%	36.2%	45.5%	61.4%	40.4%
COc1cc2c(c(OC)c1OC)CCC(c1cccc(C(=O)Nc3cccc(Cl)c3)c1)O2 (stereo unspecified)	65.6%	51.7%	79.6%	85%	8.45% (active)	51.7%	61.6%	79.8%	76.7%
CCOC(=O)C1=C(N)Oc2c(sc3c(F)cccc23)C1c1ccc(O)cc1 (stereo unspecified)	55.2%	67.5%	55.4%	30.4%	34.6%	26.9%	40.5%	59.6%	79.5%
CSc1nnc(-c2cc3c([nH]c4ccccc43)c(-c3cccc(O)c3)n2)n1-c1ccccc1	51.6%	43.3%	47.6%	12.1%	48.7%	-15% (active)	46.1%	24.1%	85.3%
CCOC(=O)c1cc2c(n1Cc1cc(OC)c(OC)c(OC)c1)-c1nc(N)sc1CCC2	73.4%	81.7%	44.3%	31.9%	–	7.85% (active)	28%	36.8%	40.3%
Nc1c(C(=O)Nc2ccccc2C(F)(F)F)sc2nc3c(cc12)CCC3	82.6%	87.5%	88.6%	105%	96.6%	85.7%	90.4%	93%	115%
O=C1Nc2ccc(C(=O)O)cc2/C1=N/c1nnc(Sc2ccccc2)s1	98.5%	116%	–	107%	102%	94.3%	99.9%	102%	124%
Oc1c(Br)cc(Br)c2ccc(Cn3cc(-c4ccccc4C(F)(F)F)nn3)nc12	98.6%	104%	103%	101%	88.8%	24.6%	99.6%	105%	95.7%

— PubChem BioAssay (NCI)
